The source made the active and inactive calls. The calls were made as follows: active = hit-call score of the fitted dose curve at least 0.9, where 1 is the maximum; inactive = score below 0.9.

Outcome and AC50 data for 34 molecules are collected here from PubChem BioAssay (EPA / NIEHS).

The nature of the assay: APR_HepG2_p53Act_72hr: Apredica 72-hour HepG2 Assay for p53 Activation (AID 2282923).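 Also: average cellular p53 protein immunofluorescence intensity in HepG2 cells.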 To be noted: high-content imaging, actives raise or lower the signal. On the procedure: APR_HepG2_72hr is a cell-based, multiplexed-readout assay that uses HepG2, a human liver cell line, with measurements taken at 72 hours after chemical dosing in a 384-well plate.APR_HepG2_p53Act_72hr is one of 10 assay component(s) measured or calculated from the APR_HepG2_72hr assay. It is designed to make measurements of dna content, a form of viability reporter, as detected with fluorescence intensity signals by HCS Fluorescent Imaging technology.Data from the assay component APR_HepG2_p53Act_72hr was analyzed into 1 assay endpoint. This assay endpoint, APR_HepG2_p53Act_72hr, was analyzed with bidirectional fitting relative to DMSO as the negative control and baseline of activity. Using a type of viability reporter, measures of protein for gain or loss-of-signal activity can be used to understand the signaling at the pathway-level as they relate to the gene TP53. Furthermore, this assay endpoint can be referred to as a primary readout, because this assay has produced multiple assay endpoints where this one serves a signaling function. To generalize the intended target to other relatable targets, this assay endpoint is annotated to the dna binding intended target family, where the subfamily is tumor suppressor.
Cells were treated with dimethyl sulfoxide (DMSO) as a solvent control at a final concentration of 0.5% v/v or with compounds in DMSO with a resulting final DMSO concentration of 0.5% v/v. Compound treatment was done at concentrations of 0.39, 0.78, 1.56, 3.12, 6.24, 12.5, 25, 50, 100, and 200 uM in duplicate on each plate. Cells were treated with compounds for 1, 24, or 72 hr. Carbonyl […] m-chloro-phenylhydrazone (CCCP) and taxol were used as positive controls for mitochondrial function and cytoskeletal stability, respectively; DMSO served as the negative control for this experiment. Cells were fixed by the direct addition of 50 uL formaldehyde in Hank's Balanced Salt Solution (HBSS) to a final concentration of 3.7%. After incubation in the fixation medium for 30 min at room temperature (293-298 K), cells were rinsed twice with HBSS and treated with cell permeabilization buffer (16 uL of 0.5% Triton X-100) for 10 min at room temperature (293-298 K) before labeling. For mitochondrial membrane potential and mitochondrial measurements, pre-fixed cells were incubated with 50 uL of MitoTracker Red CMXRos (Invitrogen) at a concentration of 250 nM for 30 min before fixation. In the remaining cases, post-fixed cells were labeled by incubation with a multiplexed mixture of primary antibodies in HBSS for 60 min at room temperature (293-298 K) to detect immunoreactivity of c-Jun (1:500), phospho-histone H3 (1:100), phospho-histone H2A.x (1:200), p53 (1:400), alpha-tubulin (1:200) and Hoechst 33342 (2 ug/mL). Cells were labeled for multiplexed imaging on two separate plates: a) Hoechst 33342, MitoTracker Red, phospho-histone H3, and alpha-tubulin, and b) Hoechst 33342, phospho-histone H2A.x, and c-Jun. A final rinse with HBSS (50 uL) was performed before analysis. The primary and secondary antibodies for the proteins were phospho-histone H3 (rabbit anti-phospho-histone H3 and FITC-donkey anti-rabbit IgG), phospho-histone H2A.x (mouse anti-phospho-histone H2A.x and FITC-donkey anti-mouse IgG), c-Jun (rabbit anti-phospho-c-Jun and Cy3-donkey anti-rabbit IgG), p53 (sheep anti-p53 and Cy5-donkey anti-sheep IgG), alpha-tubulin (mouse anti-alpha-tubulin and Cy5-donkey anti-mouse IgG). These antibodies are available as the CellCiphr HepG2 assay kit (Millipore).Digital images of each well were captured using a Cellomics ArrayScan VTI (Thermo Scientific Cellomics) (0.8 NA objective, 0.63x optical coupler, and XF-93 filter set) at 20x magnification. The images were acquired using the autofocus feature of the ArrayScan instrument, which entails the following steps. First, the camera focuses on channel 1 (Hoechst 33342), where nuclei are identified. Second, a Z offset of 1 um is used for capturing mitochondria (MitoTracker Red). […]
On to `CC1(C)C(=O)N(Cl)C(=O)N1Cl`, for which the molecule was classed as inactive. Still for that read-out and setting: with `CCCCCCCCN(C)C` the entry was “inactive”. Take `O=C1CN(N=Cc2ccc([N+](=O)[O-])o2)C(=O)N1`: the AC50 is 46.8 µM (active). Consider `CCCCC(CC)C(=O)OCCOCCOCCOC(=O)C(CC)CCCC` (centres undefined), for which the molecule was classed as inactive. For `CC(C)c1nnc2ccc(-c3ocnc3-c3cc(F)ccc3F)cn12`, the molecule was called inactive. For the molecule `NC(=O)NN=Cc1ccc([N+](=O)[O-])o1`, the AC50 was 67.3 µM (active). The same measure, in the same setting: then `CCN(CC)C(=S)SSC(=S)N(CC)CC`, with 12 µM (active). For `CCCCOC(=O)c1ccccc1`, the outcome was inactive. As for `OCCOCCOCCO`, the molecule was called inactive.

`CCc1cccc(CC)c1N`: the outcome was inactive.

Regarding `CCCCN1C(=O)[C@@H]([C@H](O)C2CCCCC2)NC(=O)C12CCN(Cc1ccc(Oc3ccc(C(=O)O)cc3)cc1)CC2`, the AC50 is 38.7 µM (active). For `NNC(=O)c1ccncc1`, the molecule was classed as inactive. Same read-out and setting: then `c1ccc2ncccc2c1`, with “inactive”; and `Cn1cc[nH]c1=S`, with “inactive”. Same read-out and setting: then `CCOC(N)=O`, with “inactive”.

Take `CCCCCCCCCCCCCCO`: the AC50 is 104 µM (active). For `C=CN1CCCC1=O`, the molecule was classed as inactive. For the molecule `CCCc1ccccc1`, the outcome was inactive.

Consider `CCCCCCCCCCCCCCCCOS(=O)(=O)O`, for which the molecule was called inactive. `C[C@]12C=CC(=O)C=C1CC[C@H]1[C@@H]3C[C@@H](O)[C@](O)(C(=O)CO)[C@@]3(C)C[C@H](O)[C@@]12F`: the outcome was inactive. Turning to `O=C(O)c1cccc(C[C@@H]2COc3ccc(OCc4nc5cc(F)ccc5s4)cc3[C@@H]2O)c1`, the AC50 is 73.1 µM (active). As for `CCCCCCCCCC`, the call was inactive. Consider `OC(Cn1cncn1)(Cn1cncn1)c1ccc(F)cc1F`, for which the call was inactive.

In the case of `O=C(O)c1ccc2c(c1)nc(C(=O)NC1CCN(C3CC3)CC1)n2Cc1cc(-c2ccc(Cl)s2)on1`, the result was inactive. Regarding `CCc1ccc(O)c(C(C)(C)C)c1`, the AC50 is 71.6 µM (active). Take `OC(CCl)CCl`: the molecule was called inactive. Same read-out and setting: then `CC(=O)c1ccccc1`, with “inactive”. Same read-out and setting: then `c1ccc2cc3ccccc3cc2c1`, with “inactive”; and `CCn1nc(C)c2c1C(=O)NCC(c1ccc(O)cc1)=N2`, with “inactive”. In the case of `Cn1c(=O)c2[nH]cnc2n(C)c1=O`, the molecule was called inactive.

As to `O=S1(=O)CCCO1`, the result was inactive. The same measure, in the same setting: with `CCCCCCCC1CCC(=O)O1` (centres undefined) the entry was “inactive”. For the molecule `c1ccc(C(O[C@@H]2CCCN(CCc3ccc4c(c3)OCO4)C2)c2ccccc2)cc1`, the AC50 was 63.3 µM (active). On to `CCCCCCCC/C=C\CCCCCCCC(=O)OC[C@@H](O)[C@H]1OC[C@H](O)[C@H]1O`, for which the molecule was classed as inactive.

The AC50 is the concentration giving half of the maximal activity seen.
